Bioassay records (PubChem BioAssay)
Most compounds without a hit are left out; they make up all but 2.7% or so of the library.
HIF-2a inh: HIF-2a reporter inhibitors, primary screen, luminescence, 786-0 RCC cells; 786-0 RCC cells HIF-2a reporter, luciferase luminescence, overnight; inhibition, % at 18.8 µM; actives 0.72% (n = 360,000);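 active = inhibition of the luminescence signal of 40% or more relative to plate controls, in a single-dose primary screen at 18.75 µM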
CF NFkB block: inhibitors of PAF-induced NF-kB signaling, primary screen, cell-based, GFP fluorescence, uHTS; KKLEB NF-kB-GFP reporter, GFP fluorescence overnight; inhibition, % at 5 µM; actives 0.86% (n = 360,000); AID 588850, 2011;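 active = at least 50% inhibition at 5 µM, scaled per plate between neutral and stimulator controls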;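 note: PAF is a Pseudomonas aeruginosa culture filtrate used as stimulus; plate controls were PAF-stimulated DMSO wells for no effect and unstimulated DMSO wells for full effect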
KKLEB cytotox: cytotoxicity in KKLEB CF airway cells, primary screen, cytotoxicity control for CF NF-kB inhibitor project, cell-based, uHTS, fluorescence assay plates | actives 0.36% (n = 360,000) | activity change (cytotoxicity), % at 5 µM | KKLEB CF airway cells viability, ATPlite luminescence, overnight; hits give low values; cells stimulated with P. aeruginosa culture filtrate;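 active = corrected activity change at or below -50% at 5 µM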
MITF TRPM1 inh: inhibitors of MITF-dependent TRPM1 promoter reporter, primary screen, cell-based, SK-MEL-5, single point, luciferase; SK-MEL-5 TRPM1 promoter luciferase, 24 h; actives 0.83% (n = 330,000); inhibition, % at 12.5 µM; AID 488899, 2010;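 active = mean inhibition across replicates of 60% or more, whatever share of single replicates reaches that level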
Shn3 inh set2: reduction of Shn3 3'UTR firefly luciferase signal, primary screen, Schnurri-3 inhibitor project, cell-based, Clone20 osteoblasts, set 2; Clone20 osteoblast Shn3 3'UTR firefly luciferase, 24 h; inhibition, % at 12.5 µM; actives 0.52% (n = 360,000); AID 588674, 2011;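 active = mean inhibition of at least 75% with every replicate also reaching 75%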;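 note: 0% = median of neutral control wells and 100% = pilot-screen positive control compound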
Peg3 promoter: Peg3 promoter-driven luciferase inhibitors, primary screen, cell-based, HeLa, luciferase luminescence; inhibition, % at 20 µM; AID 588405, 2011; HeLa PEG-Prom luciferase reporter, overnight; actives 1.7% (n = 360,000);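 active = inhibition of at least 50% at 20 µM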
CF NFkB inh conf: inhibitors of PAF-induced NF-kB signaling, retest, confirmation, cell-based, GFP fluorescence, single concentration | AID 602472, 2012 | KKLEB CF airway cells, overnight | actives 64% (n = 1,300) | shares compounds with CF NFkB block | inhibition, % at 5 µM; in the data active = inhibition above about 40%;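 note: stimulus PAF is a Pseudomonas aeruginosa filtrate and not platelet activating factor; plate controls were DMSO wells with stimulus for no effect and unstimulated DMSO wells for full effect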
* marks the source's active call; other numbers are inactive results.

What do the screens show for `CC(=O)Oc1c(Cl)cc(N(C(C)=O)S(=O)(=O)c2ccccc2)c2ccccc12`?
HIF-2a inh: 1.6; CF NFkB block: 57.1*; KKLEB cytotox: -19.4; Shn3 inh set2: 10.6; Peg3 promoter: 4.2; CF NFkB inh conf: 54.2*

How did Cc1cccc(NC(=O)c2nc[nH]c2C(=O)NCCCNC(=O)c2[nH]cnc2C(=O)Nc2cccc(C)c2)c1 do in these assays?
HIF-2a inh: 5.0; CF NFkB block: 63.9*; KKLEB cytotox: -24.8; MITF TRPM1 inh: -14.2; Shn3 inh set2: 9.1; Peg3 promoter: 93.0*; CF NFkB inh conf: 78.7*

Results for CC1(Cc2cccc(F)c2)C(=O)Nc2ccc(S(=O)(=O)NC3CCCCC3)cc21 (centres undefined) ?
HIF-2a inh: 20.6; CF NFkB block: 7.2; KKLEB cytotox: -8.2; Shn3 inh set2: -3.2; Peg3 promoter: 33.1

What do the screens show for `CC(OC(=O)c1ccccc1Oc1ccccc1)C(=O)NC1CC1` (centres undefined)?
HIF-2a inh: 5.6; CF NFkB block: -13.9; KKLEB cytotox: 0.1; MITF TRPM1 inh: 10.0; Shn3 inh set2: -16.6; Peg3 promoter: 15.7

Results for CCOC(=O)C1CCCN(S(=O)(=O)Cc2ccc(Cl)cc2)C1 (centres undefined) ?
HIF-2a inh: 0.8; CF NFkB block: 11.4; KKLEB cytotox: 0.2; MITF TRPM1 inh: 6.7; Shn3 inh set2: 2.8; Peg3 promoter: 1.4

What do the screens show for `CCOC(=O)C1=C(C)Nc2ccccc2N=C1NC(=O)c1oc2ccccc2c1COC`?
HIF-2a inh: 4.1; CF NFkB block: 55.2*; KKLEB cytotox: -15.3; MITF TRPM1 inh: 20.9; Shn3 inh set2: 4.4; Peg3 promoter: 65.4*; CF NFkB inh conf: 57.7*

How did O=C(COC(=O)C1=COCCO1)Nc1cc(C(F)(F)F)ccc1Cl do in these assays?
HIF-2a inh: 5.7; CF NFkB block: 19.4; KKLEB cytotox: 10.8; MITF TRPM1 inh: 2.5; Shn3 inh set2: 4.2; Peg3 promoter: -13.6

How did O=C(c1cccc(NS(=O)(=O)c2ccc(F)c(F)c2)c1)N1CCN(C(c2ccccc2)c2ccccc2)CC1 do in these assays?
HIF-2a inh: 17.7; CF NFkB block: 50.0*; KKLEB cytotox: 2.3; MITF TRPM1 inh: 3.3; Shn3 inh set2: 24.9; Peg3 promoter: 22.4; CF NFkB inh conf: -4.1

Results for C[C@@H](NC(=O)c1coc(=O)c(Br)c1)c1ccccc1 ?
HIF-2a inh: 9.8; CF NFkB block: 73.8*; KKLEB cytotox: -5.7; MITF TRPM1 inh: -5.9; Shn3 inh set2: 15.8; Peg3 promoter: 98.9*; CF NFkB inh conf: 60.1*

Results for Cc1c(O)ccc2c(-c3ccccc3)cc(=O)oc12 ?
HIF-2a inh: 6.2; CF NFkB block: 75.2*; KKLEB cytotox: 20.0; MITF TRPM1 inh: 1.6; Shn3 inh set2: 5.6; Peg3 promoter: 14.6; CF NFkB inh conf: 95.1*

Results for Cc1ccc2c(c1)C(=O)C(=O)N2Cc1ccc(F)cc1 ?
HIF-2a inh: 9.2; CF NFkB block: 3.2; KKLEB cytotox: -16.3; MITF TRPM1 inh: 11.9; Shn3 inh set2: 12.0; Peg3 promoter: 9.9

What do the screens show for `CCOC(=O)c1c(NC(=O)c2ccc(S(=O)(=O)N3CCOCC3)cc2)sc2c1CCN(C)C2`?
HIF-2a inh: -18.7; CF NFkB block: 11.7; KKLEB cytotox: -8.4; MITF TRPM1 inh: -18.3; Shn3 inh set2: -5.4; Peg3 promoter: 30.8

How did Cc1nnc(SCC(=O)N2CCC(c3noc4ccc(F)cc34)CC2)s1 do in these assays?
HIF-2a inh: 2.2; CF NFkB block: 63.6*; KKLEB cytotox: -14.5; MITF TRPM1 inh: 2.8; Shn3 inh set2: 28.3; Peg3 promoter: 1.7; CF NFkB inh conf: 90.4*

What do the screens show for `Cc1cc(NC(=O)C2CCCC2)nc2c1c(=O)oc1ccccc12`?
HIF-2a inh: -55.7; CF NFkB block: -34.4; KKLEB cytotox: 19.8; MITF TRPM1 inh: 4.5; Shn3 inh set2: 0.8; Peg3 promoter: 4.5

Results for Clc1nc(Cl)c2ncn(-c3ccccc3)c2n1 ?
HIF-2a inh: -95.6; CF NFkB block: 75.6*; KKLEB cytotox: -24.5; MITF TRPM1 inh: 29.7; Shn3 inh set2: -10.9; Peg3 promoter: 80.9*; CF NFkB inh conf: -14.7

What do the screens show for `O=C(Nc1nc2c(F)cc(F)cc2s1)c1ccc([N+](=O)[O-])o1`?
HIF-2a inh: -255.7; CF NFkB block: 85.6*; KKLEB cytotox: -41.2; Shn3 inh set2: -75.4; Peg3 promoter: -61.4; CF NFkB inh conf: 16.1

Results for CC(=O)N1CCc2c(sc(NC(=O)c3ccc([N+](=O)[O-])o3)c2C(N)=O)C1 ?
HIF-2a inh: -64.7; CF NFkB block: 95.6*; KKLEB cytotox: -30.2; Shn3 inh set2: 99.5*; Peg3 promoter: 97.2*; CF NFkB inh conf: 31.1

How did COc1ccc(C2CC(c3ccccc3)=NN2C(=O)COC(=O)c2ccc(S(C)(=O)=O)cc2)cc1 (centres undefined) do in these assays?
HIF-2a inh: -25.7; CF NFkB block: 54.8*; KKLEB cytotox: 20.5; MITF TRPM1 inh: 4.0; Shn3 inh set2: 14.5; Peg3 promoter: 8.0; CF NFkB inh conf: 46.0*

How did Cc1ccccc1C1=C/C(=C(\SS/C(C(=O)c2ccc(OCC(=O)O)c(Cl)c2Cl)=C2\C=C(c3ccccc3C)SS2)C(=O)c2ccc(OCC(=O)O)c(Cl)c2Cl)SS1 do in these assays?
HIF-2a inh: 10.6; CF NFkB block: 4.8; KKLEB cytotox: 10.3; MITF TRPM1 inh: 7.8; Shn3 inh set2: 26.9; Peg3 promoter: 8.1

What do the screens show for `CCOC(=O)c1ccc(-n2[nH]c(-c3ccccc3)cc2=O)cc1`?
HIF-2a inh: -19.1; CF NFkB block: 64.3*; KKLEB cytotox: -48.2; MITF TRPM1 inh: -3.0; Shn3 inh set2: -17.9; Peg3 promoter: -22.4; CF NFkB inh conf: 75.9*

What do the screens show for `COc1ccc(C(=O)c2ccc(N(C)C)cc2)c(OC)c1`?
HIF-2a inh: -64.2; CF NFkB block: 17.1; KKLEB cytotox: -12.6; MITF TRPM1 inh: -7.6; Shn3 inh set2: -6.3; Peg3 promoter: -5.7
